Measurements published in PMC10726135, “HNF4α isoforms regulate the circadian balance between carbohydrate and lipid metabolism in the liver”.
In all, about 18,000 sequences were measured (“log2 normalized intensity”: median about 0.39, highest 2% from about 6.6 on). The entries come from a sample that favours the highest values as a whole.

target: T1, HNF4alpha2 (COS-7 nuclear extract) (Homo sapiens, UniProt P41235 1-474); assay: protein-binding microarray; COS-7 nuclear extract on double-stranded Agilent 4x180k PBM; binding buffer, salt, pH and temperature not given in the material; high values mean tight binding; conditions: chain copies: 2; label: 3' end of strand 1 on the slide; dsDNA, one strand shown
T1 sequence: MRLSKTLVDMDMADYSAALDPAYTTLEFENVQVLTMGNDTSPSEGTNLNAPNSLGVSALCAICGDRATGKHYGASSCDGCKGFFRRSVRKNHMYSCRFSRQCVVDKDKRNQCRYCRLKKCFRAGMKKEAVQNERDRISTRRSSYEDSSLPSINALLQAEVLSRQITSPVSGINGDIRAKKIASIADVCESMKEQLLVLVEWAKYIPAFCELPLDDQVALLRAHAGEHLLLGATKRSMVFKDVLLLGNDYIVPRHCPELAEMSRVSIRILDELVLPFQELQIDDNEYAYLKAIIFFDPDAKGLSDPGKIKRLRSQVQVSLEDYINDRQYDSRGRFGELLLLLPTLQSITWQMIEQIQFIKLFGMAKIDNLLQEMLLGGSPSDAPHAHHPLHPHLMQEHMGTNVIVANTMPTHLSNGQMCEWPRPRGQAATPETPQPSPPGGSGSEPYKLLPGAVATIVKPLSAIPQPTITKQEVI
Outline: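 A custom Agilent SurePrint G3 4x180k array, spotted in quadruplicate with ~44,000 test sequences as ~60-nt oligonucleotides made double-stranded, was incubated with nuclear extracts. The extracts came from COS-7 cells transiently transfected by CaPO4 with a human HNF4α isoform expression vector. Bound HNF4α was imaged on an Agilent G2565CA scanner at 2-µm resolution, and the binding signal was taken as Agilent software's background-corrected, normalized gProcessedSignal.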

Sequence | binding signal [log2 normalized intensity]
AGCTCGCTCAGCTGGTTGCCCCTTTGACCCGCCTAGGGAGATTAGAGTATCGGTCGA | 7.89
CTCTTTAGGCTGGACTCTGACCCATTCCTTGCCTAGGGAGATTAGAGTATCGGTCGA | 5.23
AGATTCGGTGAGGGATTGTTTAGGTACAAAGCCTAGGGAGATTAGAGTATCGGTCGA | 1.53
CATCTTTGAAGAGCACAGGGTCAGCAGATCGCCTAGGGAGATTAGAGTATCGGTCGA | 1.17
CTCCAGGGCACTGCCCTTTGGAACCTGCCCGCCTAGGGAGATTAGAGTATCGGTCGA | 5.54
CTGCAGATTGACTCAGGCATTCTGACCTTTGCCTAGGGAGATTAGAGTATCGGTCGA | 6.93
ATCTCCAGATAAGACTTTGGACTTTGGACCGCCTAGGGAGATTAGAGTATCGGTCGA | 11.6
GGATCGGAACCCCACCCCCACGCCCCCCAGGCCTAGGGAGATTAGAGTATCGGTCGA | 7
TTCTTCCTGTTTGACCTTCGAACCCTTGCCGCCTAGGGAGATTAGAGTATCGGTCGA | 9.01
ACAAAAACTGTTTCTATGTGACCTTCACCCGCCTAGGGAGATTAGAGTATCGGTCGA | 5.26
CAGGGGTCATCAGATAGATGGTCAGTGAACGCCTAGGGAGATTAGAGTATCGGTCGA | 1.44
ACAGTTCTGATACATTGGACAACTGTACTTGCCTAGGGAGATTAGAGTATCGGTCGA | 2.1
TCAGTTTCATTGCACTTTGCCCTCTCTTCAGCCTAGGGAGATTAGAGTATCGGTCGA | 6.57
CCCATCGACCTTTGCTCCCGACTCTGAGGCGCCTAGGGAGATTAGAGTATCGGTCGA | 5.07
AGTTATATCTTACCTCCTTCTCCCCCATGCGCCTAGGGAGATTAGAGTATCGGTCGA | 4.87
GCTAGGTGGCGGGCTGGCTCAGGACAGGTGGCCTAGGGAGATTAGAGTATCGGTCGA | 0.0816
CACCTTCAGTCACACTGTTTGCGCAAACTAGCCTAGGGAGATTAGAGTATCGGTCGA | -0.824
ATTCTTTGCCATGACCTTTGAAGCCCAGAAGCCTAGGGAGATTAGAGTATCGGTCGA | 4.66
ATAAGGGGCAGCAAACCTACCTGAACTTTGGCCTAGGGAGATTAGAGTATCGGTCGA | 3.07
GGAGCCCCCTGGGGGAGGTTTCCTGCTGTCGCCTAGGGAGATTAGAGTATCGGTCGA | -0.946
TTGTTTAGGTACAAAGTCCATTGGAAGCCAGCCTAGGGAGATTAGAGTATCGGTCGA | 5.82
AAAGGGGAAAAGGTCAAATACCAAAATGTGGCCTAGGGAGATTAGAGTATCGGTCGA | 1.8
TCATTCCCCTAGTATATTGGCTTGGCTGTGGCCTAGGGAGATTAGAGTATCGGTCGA | 2.58
ACTTTGCCCTTTTTTTCTCTCCCCTTTTAAGCCTAGGGAGATTAGAGTATCGGTCGA | 2.54

Sequence | binding signal [log2 normalized intensity]
CACAGGTAAACATTTGCCTTTAGGGCCCCCGCCTAGGGAGATTAGAGTATCGGTCGA | 2.56
TAACGGTGAGGGAGGAGACTTTGACCTCTGGCCTAGGGAGATTAGAGTATCGGTCGA | 6.61
GGTGGACTTTGGCCGTGAAGCCGTCCTGTCGCCTAGGGAGATTAGAGTATCGGTCGA | 5.03
GTCAAGCAATGATCTTCATGAACTTCTGTCGCCTAGGGAGATTAGAGTATCGGTCGA | 1.26
TAGGGCCTTGCTATGGAGTGGACTTTGGCTGCCTAGGGAGATTAGAGTATCGGTCGA | 6.16
CCCCCACACCATTAGAGAACATGTACTTTGGCCTAGGGAGATTAGAGTATCGGTCGA | 3.32
CAGCCTTTGGACTTTGAACTGCAACATCAGGCCTAGGGAGATTAGAGTATCGGTCGA | 8.26
TTTCTGTAAAGCTTTATTTTGGGGCTGTATGCCTAGGGAGATTAGAGTATCGGTCGA | 0.324
CCCATCCGCAGTGGGAGAGCAAGGGTCAAGGCCTAGGGAGATTAGAGTATCGGTCGA | 3.57
ACCCACCCACACCTCCCCTTTGTTTAACTTGCCTAGGGAGATTAGAGTATCGGTCGA | 2.8
GTGGACTTTGTCCTGTGGGCTGTAAAAATCGCCTAGGGAGATTAGAGTATCGGTCGA | 5.03
CCAGTGAGACCCATTTTGGACTTTGACCTCGCCTAGGGAGATTAGAGTATCGGTCGA | 11.9
GGACTTTGGCCCTCAGCCCAATGTGGTAGGGCCTAGGGAGATTAGAGTATCGGTCGA | 5.47
TTATCATGTGGTATTAACATGTAAATATGAGCCTAGGGAGATTAGAGTATCGGTCGA | 1.69
ATTAACTAACCTTTGAACCAGATGGCCCTCGCCTAGGGAGATTAGAGTATCGGTCGA | 3.62
TTTGCCATTTGGAGAGAGTTTGGCCCCAGTGCCTAGGGAGATTAGAGTATCGGTCGA | 2.44
TGTAATAAGGAGTTGTGTGATAAGGAGGGCGCCTAGGGAGATTAGAGTATCGGTCGA | 0.534
AGTTTGGTGGACTTTGGCCGTGAAGCCGTCGCCTAGGGAGATTAGAGTATCGGTCGA | 6.2
CTGTACACTTACAAGTGTACAAAGGTCACTGCCTAGGGAGATTAGAGTATCGGTCGA | 7.61
CGCCCCCCAGCGGAAGTCCAGTGGTGTCTTGCCTAGGGAGATTAGAGTATCGGTCGA | 3.33
TAGGCCACCTGTGTCAACATGGACTTTGTTGCCTAGGGAGATTAGAGTATCGGTCGA | 5.86
GCTCCCTCCCCTCCTCCCTTGCTCACCCCAGCCTAGGGAGATTAGAGTATCGGTCGA | 5.91
CCATAGCGAAGCCGGCGGCGGAATGCTTGTGCCTAGGGAGATTAGAGTATCGGTCGA | -0.837
